This passage reports sensor-assay potency score (higher = more potent) results from the OligoGym collection.
Further: reference of the scale not given here.

One assay concerns the target OTP. The experiment in a line: pooled miR-30 sensor sort-seq; sequence = guide strand. To be noted: shRNA.
TTTCTCTGTACAAAGTTGCAGG: the sensor-assay potency score (higher = more potent) is -0.634.
The sequence AACATATCACAAATTGACCAGT yielded a sensor-assay potency score (higher = more potent) of -0.538.
In the case of TGTCCCTTGAACACGTCCGTGT, the sensor-assay potency score (higher = more potent) was -0.222.
The same measure, in the same setting: for TTCCTCGTCACATGACTGCTTT the value was -0.353; for TTACAAAAGAAAATTTTGCTTA, -0.204; for TTGACCAGTATGTAACAAGAAT, -1.1.
Take TTTATCTACACAAAACATCCTA: the sensor-assay potency score (higher = more potent) is 0.114.
On to TTAAGTTAAAACATATCACAAA, for which the sensor-assay potency score (higher = more potent) is -1.23.
The sequence TTGGTAGCAATGCTTGTCCTCC displayed a sensor-assay potency score (higher = more potent) of -0.441.
Turning to TTCTACACTCTCACACAGTTGT, the sensor-assay potency score (higher = more potent) was found to be 0.376.

For the next assay, the target named is OXGR1. The assay is described as above. Conditions: shRNA.
In the case of TTCAGCATAATGATGGTGCTGC, the sensor-assay potency score (higher = more potent) came to 0.6.
The sequence TGAATGATCACACAGTAGCGGA yielded a sensor-assay potency score (higher = more potent) of -1.12.
Still for that read-out and setting: for TTGAGTTCATCCGAACTGGTGA the value was 0.378; for TTGCATCTCACTGTTGAGCAGA, -0.0433.
The same measure, in the same setting: for TTTCTTTGCTTGCTCAAGGTTC the value was -0.282; for TACAACTGCACATCGAGTTTTG, -0.712; for TAATAGTATTGAGTTCATCCGA, -0.637.
The sequence TTGAAATGGAAGCTGAAGCGGA registered a sensor-assay potency score (higher = more potent) of 0.195.
Turning to AATAGTATTGAGTTCATCCGAA, the sensor-assay potency score (higher = more potent) was -0.145.
TTACTTTGCATCTCACTGTTGA showed a sensor-assay potency score (higher = more potent) of 0.106.
For TAATTTTCTTTGCTTGCTCAAG, the sensor-assay potency score (higher = more potent) is -1.24.
TACAGGTTGAAATGGAAGCTGA showed a sensor-assay potency score (higher = more potent) of -0.61.

The next assay deals with OXSR1. The assay is described as above. Conditions: shRNA.
TATCTGAGCCTTCGACACCAGA yielded a sensor-assay potency score (higher = more potent) of -1.2.
With TTCATCATCACTCCACTCCCAG, the sensor-assay potency score (higher = more potent) was -0.375.
Turning to TTGTCTGTAAAAACAATCCAAA, the sensor-assay potency score (higher = more potent) was -1.04.
The sequence TTTGATTGCCACTTTCTCCTTT returned a sensor-assay potency score (higher = more potent) of 0.477.
With TAATCTTAGTACTAGACTGATT, the sensor-assay potency score (higher = more potent) is -1.17.
Turning to TCTTGGTTTCTTGTGAACCTGA, the sensor-assay potency score (higher = more potent) is -0.403.
For TTTCTTTATCTTGAACACCAGT, the sensor-assay potency score (higher = more potent) was -0.815.
TTTCTTGTGAACCTGATCCTGA: the sensor-assay potency score (higher = more potent) stood at 0.134.
For the sequence TTAATCTTAGTACTAGACTGAT, the sensor-assay potency score (higher = more potent) is -0.309.
In turn, TATTGATTCTTTCACTCGGGGA gave a sensor-assay potency score (higher = more potent) of -0.811.
TTGAAGAAATTCTTTATTCTTT registered a sensor-assay potency score (higher = more potent) of -0.617.
For TTTACTAACGGAACTCTGGGGA, the sensor-assay potency score (higher = more potent) is 0.644.

A further assay addresses P2RX3. Described as above. Conditions: shRNA.
Turning to TTGAGCAGGATGATGTCACAGA, the sensor-assay potency score (higher = more potent) stood at 0.136.
In the case of TTGTCCAAGTCGCACACCCAGC, the sensor-assay potency score (higher = more potent) is -1.44.
The same measure, in the same setting: for TTCACCTTGGTTACCACCGAGG the value was -0.997; for TTCAGTAACAATCATCTTGGTG, -0.0732; for TTCCACTGTGTCCACCTCCGTG, -1.06.
TATACCAGCACGTCGAAGCGGA returned a sensor-assay potency score (higher = more potent) of -0.313.
